About 3,300 (8.5%) of roughly 39,000 compounds were called active. What follows is part of a selection rich in actives, with near analogues and random picks from the rest.
These compounds were tested on HepG2 (assay: cytotoxicity call (relative viability < 0.9)). Conditions: 10 µM.

Compound | cytotoxicity call
CC(C)(C)S(=O)N1Cc2cc(C(=O)NCc3ccc(Oc4ccccc4)cc3)nc(-c3cccc(-c4cccc(F)c4)c3)c2[C@@H]1CCO (some centres undefined) | active
C[C@@H]1CN([C@@H](C)CO)C(=O)c2cc(NC(=O)Nc3ccccc3)ccc2O[C@@H](C)CCCCO[C@@H]1CN(C)C(=O)Nc1cccc2ccccc12 | inactive
C[C@H](CO)N1C[C@H](C)[C@@H](CN(C)C(=O)Nc2ccc(C(F)(F)F)cc2)Oc2c(NC(=O)Nc3cccc4ccccc34)cccc2C1=O | active
C[C@@H]1CN([C@@H](C)CO)C(=O)Cc2cc(NC(=O)CCN3CCOCC3)ccc2O[C@@H]1CN(C)S(=O)(=O)c1cccs1 | inactive
C[C@H]1CN([C@@H](C)CO)S(=O)(=O)c2ccc(C#CCN(C)C)cc2O[C@H]1CN(C)C(=O)c1ccccc1F | inactive
CN1CCN(C(=O)C[C@H]2C[C@H]3c4cc(NS(=O)(=O)c5ccc(F)cc5)ccc4O[C@H]3[C@@H](CO)O2)CC1 | inactive
CN(C)C(=O)C[C@@H]1C=C[C@H](NC(=O)C2CCOCC2)[C@@H](CO)O1 | inactive
C[C@@H]1CN([C@H](C)CO)C(=O)c2cccc(NC(=O)Nc3cccc4ccccc34)c2O[C@@H]1CN(C)C(=O)Nc1ccc(C(F)(F)F)cc1 | active
C[C@@H]1CN([C@H](C)CO)C(=O)c2ccccc2-c2ccccc2CO[C@H]1CN(C)C(=O)Nc1ccc(-c2ccccc2)cc1 | active
C[C@@H]1CN([C@H](C)CO)C(=O)c2cc(NC(=O)CCC(F)(F)F)ccc2O[C@@H](C)CCCCO[C@@H]1CN(C)CC1CCCCC1 | inactive
C[C@@H]1CCCCO[C@@H](CN(C)CC2CCCCC2)[C@H](C)CN([C@H](C)CO)C(=O)c2cc(NC(=O)Nc3ccc(F)cc3)ccc2O1 | active
COc1ccc(-n2c(C)cc(CN)c2C)cc1 | inactive
C[C@@H]1CN([C@H](C)CO)C(=O)c2cc(NS(=O)(=O)c3ccc(Cl)cc3)ccc2O[C@@H]1CN(C)Cc1ccc(-c2ccccc2)cc1 | active
C[C@@H]1CN([C@@H](C)CO)C(=O)Cc2cc(NS(=O)(=O)c3ccc(F)cc3)ccc2O[C@@H]1CN(C)Cc1ccc(-c2ccccc2)cc1 | active
CO[C@@H](CN(C)S(=O)(=O)c1cccc(Cl)c1)[C@H](C)CN([C@@H](C)CO)S(=O)(=O)c1ccc(Cl)cc1 | inactive
C=CCC[C@@H](Cc1ccc(F)cc1)C(=O)O[C@@H](CNC(=O)[C@@H](CC=C)CC(=O)N[C@H](CO)Cc1ccccc1)c1ccccc1 | active
COCC(=O)Nc1ccc2c(c1)C(=O)N(C)C[C@@H](OC)[C@@H](C)CN(C(=O)c1ccccc1F)[C@@H](C)CO2 | inactive
C[C@H](CO)N1C[C@H](C)[C@H](CN(C)Cc2ccc(C(=O)Nc3ccccc3N)cc2)Oc2c(NS(=O)(=O)c3ccc(Cl)cc3)cccc2C1=O | active
COc1ccc(NC(=O)N(C)C[C@@H]2OCCCC[C@@H](C)Oc3ccc(NC(=O)Nc4cccc5ccccc45)cc3C(=O)N([C@@H](C)CO)C[C@@H]2C)cc1 | inactive
C[C@H]1CN([C@@H](C)CO)C(=O)Cc2cc(NC(=O)Cc3ccccc3)ccc2O[C@@H]1CN(C)Cc1ccc(Oc2ccccc2)cc1 | inactive
C[C@@H]1CN([C@H](C)CO)C(=O)c2cc(NS(=O)(=O)c3ccc(Cl)cc3)ccc2O[C@@H](C)CCCCO[C@@H]1CN(C)S(=O)(=O)c1ccccc1 | inactive
Cc1ccc(S(=O)(=O)Nc2ccc3c(c2)CC(=O)N([C@@H](C)CO)C[C@H](C)[C@H](CN(C)Cc2ccc(Oc4ccccc4)cc2)O3)cc1 | inactive

Compound | cytotoxicity call
C[C@@H]1CN([C@H](C)CO)C(=O)Cc2cc(NC(=O)c3ccncc3)ccc2O[C@@H]1CN(C)S(=O)(=O)c1ccc(Cl)cc1 | inactive
CCOc1ccnc2c1c(=O)n(CC(N)=O)c(=O)n2C | inactive
CC(C)NC(=O)N(C)C[C@@H]1Oc2ccc(NC(=O)Nc3ccc4c(c3)OCO4)cc2C(=O)N([C@@H](C)CO)C[C@@H]1C | active
COc1ccc(NC(=O)N(C)C[C@@H]2OCCCC[C@H](C)Oc3ccc(NS(=O)(=O)c4ccc(F)cc4)cc3C(=O)N([C@@H](C)CO)C[C@@H]2C)cc1 | inactive
Cc1ccc(S(=O)(=O)Nc2ccc3c(c2)CC(=O)N([C@H](C)CO)C[C@@H](C)[C@@H](CN(C)Cc2ccc(-c4ccccc4)cc2)O3)cc1 | active
COc1ccc2c3c(n(c2c1)C)[C@H](CO)N(C[C@]13CN(C1)S(=O)(=O)C)C(=O)CN(C)C | inactive
C[C@H](CO)N1C[C@H](C)[C@@H](CN(C)Cc2ccc(C(F)(F)F)cc2)Oc2ccc(NC(=O)CCC(F)(F)F)cc2CC1=O | inactive
C[C@@H]1CN([C@H](C)CO)C(=O)c2cccc(NC(=O)Nc3cccc4ccccc34)c2O[C@@H]1CN(C)S(=O)(=O)c1cccs1 | active
O=C(CCCCCNC(=O)OCCCCO[C@@H]1C[C@H](c2ccc(Br)cc2)C=C(C(=O)N2CCN(Cc3ccccc3)CC2)O1)NO | inactive
C[C@@H]1CN([C@H](C)CO)C(=O)Cc2cc(N(C)C)ccc2O[C@@H]1CN(C)S(=O)(=O)c1cn(C)cn1 | inactive
C[C@@H]1CN([C@H](C)CO)S(=O)(=O)c2ccc(C#Cc3ccncc3)cc2O[C@@H]1CN(C)C(=O)c1ccncc1 | active
C[C@@H]1CCCCO[C@H](CN(C)S(=O)(=O)c2ccc(F)cc2)[C@@H](C)CN([C@H](C)CO)C(=O)c2cc(NS(=O)(=O)c3ccc(Cl)cc3)ccc2O1 | inactive
C[C@@H]1CCCCO[C@H](CN(C)Cc2ccc3c(c2)OCO3)[C@@H](C)CN([C@H](C)CO)C(=O)c2cc(NC(=O)Nc3ccc4c(c3)OCO4)ccc2O1 | inactive
CN(C)CC(=O)N[C@@H]1C=C[C@H](CC(=O)NCCN2CCCCC2)O[C@H]1CO | inactive
CC(C)NC(=O)Nc1cccc2c1O[C@H](CN(C)Cc1ccc(-c3ccccc3)cc1)[C@H](C)CN([C@H](C)CO)C2=O | inactive
COc1ccc2c3c([nH]c2c1)[C@H](CO)N(Cc1cc(ccc1F)F)C[C@]13CCN(CC1)C(=O)CN(C)C | inactive
C[C@H](CO)N1C[C@H](C)[C@@H](CN(C)S(C)(=O)=O)Oc2c(NC(=O)NC3CCCCC3)cccc2C1=O | inactive
COc1ccc(NC(=O)Nc2ccc3c(c2)C(=O)N([C@@H](C)CO)C[C@@H](C)[C@@H](CN(C)C(=O)Cc2ccccc2)OCCCC[C@H](C)O3)cc1 | inactive
CCOC(=O)c1ccc(N2NC(=O)/C(=C/c3ccc([N+](=O)[O-])o3)C2=O)cc1 | inactive
OC[C@H]1CC[C@@H]2O[C@H](CCc3ccc(C#Cc4ccccc4)cc3)[C@H](n3cc(-c4ccccc4)nn3)C[C@@H]2O1 | inactive
COCC(=O)N(C)C[C@H]1Oc2cc(C#C[C@@H](C)O)ccc2S(=O)(=O)N([C@H](C)CO)C[C@@H]1C | inactive
CO[C@@H](CN(C)C(=O)C1CCOCC1)[C@@H](C)CN(C(=O)Nc1ccc(C(F)(F)F)cc1)[C@@H](C)CO | inactive

Compound | cytotoxicity call
C[C@@H]1CCCCO[C@H](CN(C)Cc2ccc(C(F)(F)F)cc2)[C@@H](C)CN([C@@H](C)CO)C(=O)c2cc(NS(=O)(=O)c3cccs3)ccc2O1 | inactive
C[C@@H]1CN([C@H](C)CO)C(=O)c2cc(NC(=O)Cc3ccccc3)ccc2O[C@@H](C)CCCCO[C@@H]1CN(C)C(=O)Nc1cccc2ccccc12 | inactive
C[C@H](CO)N1C[C@H](C)[C@H](CN(C)C(=O)NC2CCCCC2)Oc2ccc(NC(=O)Nc3cccc4ccccc34)cc2C1=O | inactive
Cn1c(O)cc(=O)n(C)c1=O | inactive
C[C@@H]1CCCCO[C@H](CN(C)S(=O)(=O)c2ccc(Cl)cc2)[C@@H](C)CN([C@@H](C)CO)C(=O)c2cc(NC(=O)C3CCCCC3)ccc2O1 | inactive
COCC#Cc1ccc([C@@H]2[C@H](CO)N3C(=O)CN(C(=O)c4ccncc4)C[C@@H]23)cc1 | inactive
C[C@@H]1CCCCO[C@@H](CN(C)C(=O)C2CCCCC2)[C@@H](C)CN([C@@H](C)CO)C(=O)c2cc(NC(=O)Nc3ccccc3)ccc2O1 | active
CC(C)=CCc1c(O)cc2oc(C)cc(=O)c2c1O | inactive
C[C@H]1CN([C@@H](C)CO)C(=O)c2cc(C#CC3CCCCC3)cnc2O[C@@H]1CN(C)C(=O)c1ccncc1 | inactive
O=C(C[C@@H]1CC[C@@H]2[C@H](COC[C@H](O)CN2S(=O)(=O)c2ccc(F)cc2)O1)NCCN1CCCCC1 | inactive
COc1ccc(-c2cnc3c(c2)C(=O)N([C@H](C)CO)C[C@H](C)[C@H](CN(C)S(=O)(=O)c2ccc(C#N)cc2)O3)cc1 | inactive
C[C@@H]1CCCCO[C@@H](CN(C)Cc2ccc(Cl)c(Cl)c2)[C@H](C)CN([C@H](C)CO)C(=O)c2cc(NC(=O)c3ccccc3)ccc2O1 | inactive
C[C@@H]1CN([C@@H](C)CO)C(=O)c2cc(NC(=O)Cc3cn(C)c4ccccc34)ccc2O[C@@H]1CN(C)CC1CCCCC1 | inactive
C[C@@H]1CN([C@@H](C)CO)C(=O)c2cccc(NC(=O)Nc3cccc4ccccc34)c2O[C@H]1CN(C)S(=O)(=O)c1ccc(OC(F)(F)F)cc1 | active
Cc1ccc(S(=O)(=O)N(C)C[C@@H]2Oc3ccc(N(C)C)cc3CC(=O)N([C@@H](C)CO)C[C@H]2C)cc1 | inactive
C[C@@H]1CCCCO[C@H](CN(C)CC2CCCCC2)[C@@H](C)CN([C@H](C)CO)C(=O)c2cc(NC(=O)CCC(F)(F)F)ccc2O1 | inactive
CNC(=O)C(=O)Nc1ccc(C)c(F)c1 | inactive
C[C@@H]1CN([C@H](C)CO)S(=O)(=O)c2ccc(-c3ccc(F)cc3)cc2O[C@@H]1CN(C)C(=O)C1CCOCC1 | inactive
CO[C@H]1CN(C)C(=O)c2cc(NC(C)=O)ccc2OC[C@H](C)N(S(=O)(=O)c2cn(C)cn2)C[C@H]1C | inactive
COc1ccc2c3c(n(c2c1)C)[C@@H](CO)N(C[C@]13CCN(CC1)C(=O)Nc1cccc(c1)F)S(=O)(=O)C | inactive
C[C@H](CO)N1C[C@H](C)[C@@H](CN(C)S(=O)(=O)c2ccc(F)cc2)OCCCC[C@H](C)Oc2ccc(NS(=O)(=O)c3ccc(Cl)cc3)cc2C1=O | inactive
O=C(C[C@H]1CC[C@@H]2[C@H](COC[C@@H](O)CN2C(=O)C2CC2)O1)NCc1ccncc1 | inactive
